Screening results as filed in PubChem BioAssay.
The list is not random: actives were taken first. Their share in the collection is about 11%.
JMJD2A Tudor: JMJD2A Tudor domain (human) inhibition | hit rate 4.4% among 390,000 | AlphaScreen JMJD2A-Tudor / H3K4me3 peptide binding | O75164 | Potency, µM (titrated, usually from 114 µM), for the others: at the highest dose activity change, negative = inhibition, hits mostly inhibitors; further: on the % scale 0 is the no-effect control and ±100 the full control effect; nearly all actives have a fitted effect of over 50% in size
L3MBTL1 inh: blocks human L3MBTL1 | Potency, µM (series often up to 57.1 µM), without a hit: at the highest dose activity, negative = inhibition, most hits filed as inhibitors | Q9Y468 | hit rate 0.66% among 230,000 | AID 485360 | AlphaScreen L3MBTL1–H3K9me1 peptide binding; further: on the % scale 0 is the no-effect control and ±100 the full control effect; nearly all actives have a fitted effect of over 60% in size
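Read-out is AlphaScreen signal from streptavidin donor and nickel chelate acceptor beads (10 ug/mL final each) bridging L3MBTL1 (50 nM) and biotinylated K9-monomethylated H3(1-15) peptide (75 nM), after 30 min compound exposure at room temperature.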
G9a block: blocks human histone lysine methyltransferase G9a | hit rate 8.8% among 350,000 | Q96KQ7 | Potency, µM (doses to about 102 µM), for the others: top-dose activity, negative = inhibition, most hits filed as inhibitors | G9a H3K9 monomethylation, AlphaScreen, 2 h; further: on the % scale 0 is the no-effect control and ±100 the full control effect; nearly all actives have a fitted effect of over 75% in size
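G9a (20 nM) was preincubated 15 min with compound, then reacted 2 h at room temperature with 500 nM biotin-H3K9 peptide and 20 µM SAM. Monomethyl-H3K9 detected by AlphaScreen using anti-H3K9me1 antibody.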
HP1b chromo inh: HP1-beta chromodomain-methylated histone interaction inhibition | P83916 | AlphaScreen HP1-beta / biotin-H3K9me3 peptide binding | Potency, µM (titrated, usually from 114 µM), without a hit: top-dose activity change, negative = inhibition, usual class: inhibitors | hit rate 0.56% among 390,000; further: nearly all actives have a fitted effect of over 70% in size
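Compound inhibition of the preformed complex between 50 nM HP1-beta and 50 nM biotinylated H3K9me3 peptide was read by AlphaScreen. Buffer was PBS pH 7.4 with 0.01% Tween-20. Incubations ran 30 min at room temperature, with 10 ug/mL donor/acceptor beads.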
BAZ2B block: BAZ2B (human) inhibition. Q9UIF8. AlphaScreen BAZ2B-H3K14Ac peptide displacement. Potency, µM (top dose mostly 114 µM), without a hit: at the top dose activity change, negative = inhibition, usual class: inhibitors. hit rate 4.4% among 360,000; further: on the % scale 0 is the no-effect control and ±100 the full control effect; nearly all actives have a fitted effect of over 60% in size
Target sequence (Q9UIF8 whole entry, looked up): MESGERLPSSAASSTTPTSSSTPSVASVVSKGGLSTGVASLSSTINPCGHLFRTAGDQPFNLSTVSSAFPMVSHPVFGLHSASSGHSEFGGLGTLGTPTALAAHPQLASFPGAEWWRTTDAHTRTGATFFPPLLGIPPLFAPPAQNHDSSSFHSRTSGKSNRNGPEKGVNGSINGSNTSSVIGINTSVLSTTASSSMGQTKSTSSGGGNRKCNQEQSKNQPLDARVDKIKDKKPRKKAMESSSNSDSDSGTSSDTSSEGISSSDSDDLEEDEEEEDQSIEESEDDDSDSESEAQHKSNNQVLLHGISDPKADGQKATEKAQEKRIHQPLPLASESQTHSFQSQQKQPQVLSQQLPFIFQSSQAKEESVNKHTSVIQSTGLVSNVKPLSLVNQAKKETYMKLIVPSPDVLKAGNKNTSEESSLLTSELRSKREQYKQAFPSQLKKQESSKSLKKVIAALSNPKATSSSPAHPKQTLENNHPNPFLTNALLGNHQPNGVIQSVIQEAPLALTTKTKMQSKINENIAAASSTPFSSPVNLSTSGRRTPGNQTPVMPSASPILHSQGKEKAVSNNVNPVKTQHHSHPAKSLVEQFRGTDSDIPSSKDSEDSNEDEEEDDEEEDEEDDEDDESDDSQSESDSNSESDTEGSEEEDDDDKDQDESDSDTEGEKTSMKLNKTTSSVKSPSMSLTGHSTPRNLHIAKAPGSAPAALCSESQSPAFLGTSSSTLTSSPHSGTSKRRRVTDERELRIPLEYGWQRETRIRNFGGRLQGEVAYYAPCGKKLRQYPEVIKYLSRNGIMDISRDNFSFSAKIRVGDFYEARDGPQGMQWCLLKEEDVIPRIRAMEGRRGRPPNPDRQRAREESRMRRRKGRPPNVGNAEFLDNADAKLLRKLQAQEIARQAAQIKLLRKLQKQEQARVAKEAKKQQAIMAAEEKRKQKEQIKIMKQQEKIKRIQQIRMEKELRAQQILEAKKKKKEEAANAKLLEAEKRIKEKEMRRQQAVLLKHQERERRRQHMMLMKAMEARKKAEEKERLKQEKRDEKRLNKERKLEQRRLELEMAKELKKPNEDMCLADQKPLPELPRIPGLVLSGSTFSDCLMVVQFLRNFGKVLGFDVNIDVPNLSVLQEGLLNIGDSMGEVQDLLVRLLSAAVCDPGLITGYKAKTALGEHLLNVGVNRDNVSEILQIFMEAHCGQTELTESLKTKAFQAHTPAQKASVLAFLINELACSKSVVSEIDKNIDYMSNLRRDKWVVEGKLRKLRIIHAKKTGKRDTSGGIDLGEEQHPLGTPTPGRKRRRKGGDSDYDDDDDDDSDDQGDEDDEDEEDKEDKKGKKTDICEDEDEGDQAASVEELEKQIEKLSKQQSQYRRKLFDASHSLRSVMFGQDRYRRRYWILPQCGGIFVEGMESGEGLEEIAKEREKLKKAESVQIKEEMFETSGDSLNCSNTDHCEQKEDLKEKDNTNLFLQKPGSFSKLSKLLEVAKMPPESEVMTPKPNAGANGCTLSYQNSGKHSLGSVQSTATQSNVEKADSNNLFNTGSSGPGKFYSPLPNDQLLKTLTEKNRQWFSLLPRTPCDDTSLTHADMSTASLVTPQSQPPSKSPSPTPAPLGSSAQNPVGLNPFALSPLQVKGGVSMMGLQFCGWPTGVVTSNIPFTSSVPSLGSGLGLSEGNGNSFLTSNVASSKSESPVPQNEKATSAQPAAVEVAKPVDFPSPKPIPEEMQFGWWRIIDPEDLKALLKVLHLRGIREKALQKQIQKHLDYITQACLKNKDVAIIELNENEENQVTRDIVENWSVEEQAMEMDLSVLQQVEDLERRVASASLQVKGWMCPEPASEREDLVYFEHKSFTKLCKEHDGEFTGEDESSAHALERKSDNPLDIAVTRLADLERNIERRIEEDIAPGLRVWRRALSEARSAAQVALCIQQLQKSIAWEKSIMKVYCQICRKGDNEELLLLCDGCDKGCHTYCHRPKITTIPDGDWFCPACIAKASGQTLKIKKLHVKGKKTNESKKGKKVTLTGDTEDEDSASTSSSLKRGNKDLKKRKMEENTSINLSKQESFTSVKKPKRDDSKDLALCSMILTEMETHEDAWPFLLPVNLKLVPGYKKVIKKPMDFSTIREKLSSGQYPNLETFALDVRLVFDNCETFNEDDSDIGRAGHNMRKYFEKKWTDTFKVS
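AlphaScreen displacement: compounds (up to 110uM) incubated 30 min at room temperature with a preformed 50 nM BAZ2B/50 nM biotinylated H3K14Ac peptide complex in PBS pH 7.4 with Tween-20. Donor and acceptor beads at 10 ug/mL final added, 20 min light-protected before reading.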
* marks the source's active call; other numbers are inactive results; ? = inconclusive; nt = no result shown; [ ] = dose if it differs, or a comment. The call rests on the fitted dose curve; in most records, active means well fitted inhibition curve with a large enough effect; inconclusive means small, poorly fitted or top-dose-only effect; inactive means no such curve, though single readings can be large or run the other way. Potency means the concentration at half of the fitted maximal effect.

SMILES	JMJD2A Tudor	L3MBTL1 inh	G9a block	HP1b chromo inh	BAZ2B block
O=C(CSc1ncc(-c2ccccc2)[nH]1)Nc1ccc(Cl)cc1	?	nt	?	-1.2%	-33.8%
Cc1ccc(CNc2nc(C)c(C(=O)N(C)C)s2)cc1	-14.5%	nt	-29.7%	0.7%	-32.2%
CN1CCN(c2ccc(-c3cccc(NC(=O)COc4ccccc4)c3)nn2)CC1	-13.1%	-2.9%	?	15.2%	7.7%
Cc1ccc(C)n1-c1sc2c(c1C(=O)O)CCCC2	22.4µM*	?	44.7µM*	?	?
CCOC(=O)N1CCN(Cc2nc3ccc([N+](=O)[O-])cc3c(=O)n2-c2ccc(OC)cc2OC)CC1	-28.9%	nt	?	?	-20.1%
COc1cccc(/C=N/n2c(COc3ccccc3)n[nH]c2=S)c1O	50.1µM*	nt	15.8µM*	?	-32.3%
CC1Cc2ccccc2N1CC(=O)N(C)c1c(N)n(Cc2ccccc2)c(=O)[nH]c1=O (stereo not drawn)	-31.0%	?	6.6%[12.7 µM]	-1.7%	3.2%
COc1ccc(Nc2ccncc2[N+](=O)[O-])cc1	-32.1%	nt	14.5%[59 µM]	9.0%	?
COc1ccc(C(=O)c2cn(Cc3ccccc3F)c3cc4c(cc3c2=O)OCCO4)cc1OC	-27.9%	nt	-37.9%[59 µM]	10.8%	-24.8%
Cc1cc2ccccn2c1C(=O)c1ccc(F)cc1	47.3%	nt	39.8%[59 µM]	103.6%	16.9%
CCOc1ccccc1CN1CCc2nc(N3CCN(C)CC3)ncc2C1	-22.2%	nt	-2.6%[12.7 µM]	54.8%	79.4µM*
Cc1cc(Br)ccc1SCC(=O)OCC(=O)NC1CC1	-22.4%	16.3%	79.4µM*	29.6%	79.4µM*
COc1ccccc1C(=O)NN(C)C1=NS(=O)(=O)c2ccccc21	5.1%	nt	13.6%	26.0%	13.4%
Cn1c(=O)c2c(-c3ccccc3)n3c(c2n(C)c1=O)C(c1cccc([N+](=O)[O-])c1)Nc1ccccc1-3 (stereo not drawn)	-19.5%	nt	-2.1%[59 µM]	13.7%	-13.2%
Cc1cccc(NC(=O)CSc2nc3c(sc4ccccc43)c(=O)n2CCCC(=O)NC2CCCC2)c1	3.4%	nt	5.6%[59 µM]	43.8%	1.4%[57.1 µM]
CCOc1cccc(=O)c2c(C)n(C)c(C)c12	?	?	-13.2%[59 µM]	-25.0%	56.2µM*
O=C1c2ccccc2NC(c2ccc(O)c(O)c2)N1c1ccccc1Cl (stereo not drawn)	-18.5%	nt	44.7µM*	-4.6%	39.8µM*
COC(=O)c1c(-c2ccc(C)cc2)csc1NC(=S)NC(=O)c1cc(OC)cc(OC)c1	0.0%	-15.3%	25.1µM*	17.6%	?
COc1cc(OC)c(Nc2cc(C)nc3nc(C)nn23)cc1Cl	-13.6%	1.9%	?	17.8%	-5.4%
COc1ccc(N2CCN(C(c3cccs3)C(C)NS(=O)(=O)c3ccccc3)CC2)cc1 (stereo not drawn)	10µM*	?	?	-35.3%	25.1µM*
COc1cccc(/C=N/Nc2ncc(C)c(=O)[nH]2)c1OC	-8.9%	nt	31.6µM*	23.9%	-2.4%
CCn1c(=O)c(C(=O)CN(C)Cc2ccc(F)cc2)c(N)n(Cc2ccccc2)c1=O	-16.5%	9.0%	1.5%	4.3%	-9.7%
CC(C)CNC(=O)CSc1nnc2ccccn12	-2.7%	nt	44.7µM*	45.3%	-6.6%
O=C(O)c1cccc(Cn2c(Cl)c(/C=N/NC(=O)c3ccccc3Cl)sc2=O)c1	-8.8%	26.1%	-24.3%[59 µM]	-4.5%	21.2%
Cc1[nH]n(-c2ccccc2)c(=O)c1N=Nc1ccc(C(=O)O)cc1	?	nt	79.4µM*	3.8%	-37.9%
SMILES	JMJD2A Tudor	L3MBTL1 inh	G9a block	HP1b chromo inh	BAZ2B block
CC(C)(C)c1cc(=O)n2[nH]c(N)nc2n1	?	-9.2%	nt	27.7%	56.2µM*
Cc1n[nH]c(=S)n1-c1cccc(Cl)c1	7.94µM*	-3.1%	3.98µM*	21.7%	-3.7%
Cc1cc(C)n2ncc(C(=O)Nc3ccc4c(c3)CCC4)c2n1	-8.5%	nt	nt	nt	nt
CCN(Cc1ccncc1)Cc1cn[nH]c1-c1ccc(OC)cc1F	-4.9%	-12.8%	50.1µM*	16.2%	-15.2%
COc1ccc(-c2ccc(CCC(=O)O)n2-c2cc(Cl)ccc2O)cc1	-33.7%	nt	?	-3.3%	?
NNc1nc(-c2ccccc2)cs1	?	-9.8%	22.4µM*	12.2%	?
COC(=O)C1=C(C)NC(C)=C(C(=O)OC)C1C(=O)OCc1nnc(-c2ccccc2Cl)o1	-13.8%	0.9%	-5.5%	17.5%	?
Cc1cc2ccccn2c1C(=O)c1ccc([N+](=O)[O-])cc1[N+](=O)[O-]	20µM*	nt	?	39.8µM*	25.1µM*
COC(=O)c1cc2oc3ccccc3c2n1Cc1nc(-c2cccc(Cl)c2)oc1C	-15.6%	nt	14.2%[59 µM]	61.5%	19.3%
COc1ccccc1-c1noc(CCCC(=O)Nc2cc(C)ccc2C)n1	12.2%	nt	-3.6%[59 µM]	47.2%	-27.1%
O=C(CN1CCN(Cc2ccccc2)CC1)NNC(=O)c1ccc(Cl)cc1	-6.1%	3.7%	50.1µM*	17.2%	13.0%
O=C(NCC(=O)N(CCc1ccccc1)C(C(=O)NC1CCCCC1)c1ccncc1)c1ccco1 (stereo not drawn)	-8.6%	4.0%	39.8µM*	37.7%	5.6%
N#Cc1nc(-c2cccs2)oc1N1CCN(Cc2ccccc2)CC1	?	nt	?	?	25.1µM*
CCn1c(C(=O)Nc2cc(C)cc(C)c2)cc2sc(Cl)cc21	-0.7%	nt	-0.1%[59 µM]	44.1%	5.4%
CCCN(CCC)C(=O)CC(c1ccc(F)cc1)c1ccco1 (stereo not drawn)	-32.8%	nt	44.7µM*	38.8%	-31.6%
CCCCC(=O)NC(=S)Nc1ccc(Cl)c(C(=O)O)c1	-6.4%	2.0%	?	8.1%	?
NC(=O)CSc1ncc2c(n1)-c1ccccc1N(Cc1ccccc1)S2(=O)=O	-2.3%	nt	6.7%[59 µM]	24.5%	-5.8%
Cc1cc(C)c(S(=O)(=O)N(CC(=O)O)CC(=O)O)c(C)c1	?	nt	22.4µM*	13.2%	13.9%
CCn1c(N2CCN(CC(=O)c3c(C)n(C)c4ccccc34)CC2)nc2c1c(=O)[nH]c(=O)n2C	-21.9%	2.6%	?	27.0%	-5.5%
CCc1nnc(NS(=O)(=O)c2ccc(N=Cc3c(C)[nH]n(-c4ccc(Cl)cc4)c3=O)cc2)s1	-21.4%	-9.5%	-8.0%[59 µM]	-0.5%	?
CCCOc1ccc(NC(=O)c2cc3cc(C)ccc3[nH]2)cc1	-3.0%	2.4%	nt	14.1%	0.5%
CC1([N+](=O)[O-])COC2(CCCCC2)OC1	-0.7%	nt	nt	-18.3%	nt
NS(=O)(=O)c1ccc(-c2ccc(/C=C3\NC(=S)NC3=O)o2)cc1	25.1µM*	12.6µM*	8.91µM*	?	50.1µM*
C#CCOCCOCCOCCNc1nc(N2CCN(C(=O)C(Cc3cc4ccccc4[nH]3)n3cc(C(N)Cc4ccc(O)cc4)nn3)CC2)nc(N2CCN(C(=O)C(Cc3cc4ccccc4[nH]3)n3cc(C(N)Cc4ccc(O)cc4)nn3)CC2)n1 (stereo not drawn)	8.91µM*	?	-27.7%[12.7 µM]	-36.1%	11.2µM*
CCc1ccc(C(=O)NNc2ccc(C)c(Cl)c2)cc1	-29.9%	-0.5%	7.94µM*	-10.2%	-22.4%
CC1=CSC2=NC(=O)/C(=C\c3cccn3-c3ccccc3)C(=N)N12	?	-10.1%	2.0%[59 µM]	0.7%	-6.7%
CCN(C(=O)CSc1ncccn1)c1c(N)n(Cc2ccccc2)c(=O)[nH]c1=O	-17.1%	2.3%	50.1µM*	21.2%	-6.3%
